Percent Effect data for 11 compounds are collected here from ChEMBL document CHEMBL3988442, “University of Dundee, Small-Polar-MMV Screening Library” (2021).

For some of these results: Potency and affinity values are given separately.

Holding throughout (set-up): scale not given: direction of the effect not stated beside the values
For test [1], the target named is Protein translocase subunit SecA (Escherichia coli (strain K12)) (UniProt P10408). The experiment in a line: Assay to Identify E. coli SecA ATPase Inhibitors. The class given is functional. The following applies: 30 µM.
Test [2] has as its target T1, Ubiquitin-activating enzyme e1, putative (Leishmania donovani (strain BPK282A1)) (UniProt E9BSI1).
T1 sequence (whole entry): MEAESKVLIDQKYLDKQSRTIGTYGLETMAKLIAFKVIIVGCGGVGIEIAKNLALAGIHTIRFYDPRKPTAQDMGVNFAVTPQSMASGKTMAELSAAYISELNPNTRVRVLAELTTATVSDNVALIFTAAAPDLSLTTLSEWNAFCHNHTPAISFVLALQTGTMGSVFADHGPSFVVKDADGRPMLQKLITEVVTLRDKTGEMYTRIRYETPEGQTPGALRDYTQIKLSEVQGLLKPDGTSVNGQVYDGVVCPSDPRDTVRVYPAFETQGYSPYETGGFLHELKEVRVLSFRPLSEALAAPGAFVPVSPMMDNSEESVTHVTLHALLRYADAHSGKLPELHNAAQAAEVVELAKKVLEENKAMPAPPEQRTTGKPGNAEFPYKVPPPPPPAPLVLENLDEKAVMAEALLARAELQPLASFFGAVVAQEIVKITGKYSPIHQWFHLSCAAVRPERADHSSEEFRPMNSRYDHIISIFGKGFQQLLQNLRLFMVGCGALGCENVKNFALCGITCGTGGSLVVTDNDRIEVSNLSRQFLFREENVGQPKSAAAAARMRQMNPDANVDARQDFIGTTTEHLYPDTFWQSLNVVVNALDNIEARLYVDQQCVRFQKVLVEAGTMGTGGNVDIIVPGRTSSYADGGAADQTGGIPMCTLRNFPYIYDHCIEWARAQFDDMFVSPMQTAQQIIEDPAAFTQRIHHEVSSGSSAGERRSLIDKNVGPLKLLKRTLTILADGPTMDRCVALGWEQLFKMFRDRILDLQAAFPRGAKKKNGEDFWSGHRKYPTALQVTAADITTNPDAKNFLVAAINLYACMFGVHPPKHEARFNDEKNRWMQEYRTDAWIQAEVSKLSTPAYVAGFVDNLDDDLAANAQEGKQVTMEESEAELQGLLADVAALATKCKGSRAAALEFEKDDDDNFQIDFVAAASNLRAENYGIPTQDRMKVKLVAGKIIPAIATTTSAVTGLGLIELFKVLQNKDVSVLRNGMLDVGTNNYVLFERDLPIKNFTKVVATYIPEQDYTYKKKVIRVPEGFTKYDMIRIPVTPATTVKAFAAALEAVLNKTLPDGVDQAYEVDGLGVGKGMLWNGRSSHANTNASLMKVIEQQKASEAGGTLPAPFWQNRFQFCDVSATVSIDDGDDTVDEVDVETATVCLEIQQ
Briefly: Leishmania donovani Ubiquitin Activating Enzyme (LdE1). The following applies: 30 µM. The class given is functional.

Test [3] addresses AMP-activated protein kinase, AMPK (Homo sapiens) (UniProt P54646+O43741+P54619+Q9UGJ0+Q9Y478+Q13131+Q9UGI9). Briefly: AMP-dependent Kinase enzyme assay. An in vitro enzyme assay that detects ADP turnover that is directly proportional to AMPK activity. This uses naive AMPK that is activated during the assay with MK-8722. In kind it is functional. The following applies: 30 µM.
Test [4] has as its target Sialic acid-binding Ig-like lectin 9 (Homo sapiens) (UniProt Q9Y336). The experiment in a line: Hs-Siglec9 ALPHAscreen SOP 20170721. The following applies: 10 µM. (In Alpha technology, singlet oxygen from a donor bead excites a nearby acceptor bead.)
Test [5] deals with Trypanosoma cruzi. Briefly: Trypanosoma cruzi phosphomannomutase and mannose-1-phosphate guanylyltransferase assay. The following applies: 10 µM. In kind it is functional.
The target in test [6] is T2, Arginase-2, mitochondrial (Homo sapiens) (UniProt P78540).
T2 sequence (whole entry): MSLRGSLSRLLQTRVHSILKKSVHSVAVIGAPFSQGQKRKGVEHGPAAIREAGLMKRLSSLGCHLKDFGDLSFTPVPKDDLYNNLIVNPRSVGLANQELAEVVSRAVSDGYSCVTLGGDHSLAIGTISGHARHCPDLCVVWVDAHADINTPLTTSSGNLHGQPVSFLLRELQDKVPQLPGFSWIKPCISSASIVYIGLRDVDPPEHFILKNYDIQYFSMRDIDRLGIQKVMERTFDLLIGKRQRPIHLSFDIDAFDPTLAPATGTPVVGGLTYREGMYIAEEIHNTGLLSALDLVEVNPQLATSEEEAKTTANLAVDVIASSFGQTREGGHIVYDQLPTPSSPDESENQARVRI
The experiment in a line: in vitro enzyme assay to detect the production of urea directly proportional to the activity of Arginase II. Further: in the data most compounds retested in dose-response had high values. The class given is functional. The following applies: 33.3 µM.

Test [7] concerns the target T3, Proteasome subunit beta (Trypanosoma cruzi) (UniProt O96673).
T3 sequence (whole entry): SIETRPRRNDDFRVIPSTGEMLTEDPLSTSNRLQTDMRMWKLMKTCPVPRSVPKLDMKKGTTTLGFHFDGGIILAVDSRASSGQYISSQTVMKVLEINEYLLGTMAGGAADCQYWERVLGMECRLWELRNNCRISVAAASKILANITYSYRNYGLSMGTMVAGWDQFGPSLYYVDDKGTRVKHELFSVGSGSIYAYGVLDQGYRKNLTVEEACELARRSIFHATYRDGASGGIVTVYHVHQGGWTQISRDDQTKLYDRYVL
The experiment in a line: Trypanosoma cruzi proteasome chymotrypsin-like activity (TcProtChymo) assay. Further: in the data most compounds retested in dose-response had high values. The following applies: 9.37 µM. The class given is functional.

For test [8], the species on record is Homo sapiens. The experiment in a line: To identify inhibition of the IFN signalling (Jak-Stat) pathway via expression of an eGFP reporter gene under the control of an IFN-stimulated response element (ISRE) containing MxA promoter. The class given is functional. The following applies: 30 µM. A general note: In a reporter assay the amount or activity of a reporter protein is the signal.

The target of test [9] is T4, Tyrosyl-tRNA synthetase, putative (Trypanosoma cruzi (strain CL Brener)) (UniProt Q4DSP6).
T4 sequence (whole entry): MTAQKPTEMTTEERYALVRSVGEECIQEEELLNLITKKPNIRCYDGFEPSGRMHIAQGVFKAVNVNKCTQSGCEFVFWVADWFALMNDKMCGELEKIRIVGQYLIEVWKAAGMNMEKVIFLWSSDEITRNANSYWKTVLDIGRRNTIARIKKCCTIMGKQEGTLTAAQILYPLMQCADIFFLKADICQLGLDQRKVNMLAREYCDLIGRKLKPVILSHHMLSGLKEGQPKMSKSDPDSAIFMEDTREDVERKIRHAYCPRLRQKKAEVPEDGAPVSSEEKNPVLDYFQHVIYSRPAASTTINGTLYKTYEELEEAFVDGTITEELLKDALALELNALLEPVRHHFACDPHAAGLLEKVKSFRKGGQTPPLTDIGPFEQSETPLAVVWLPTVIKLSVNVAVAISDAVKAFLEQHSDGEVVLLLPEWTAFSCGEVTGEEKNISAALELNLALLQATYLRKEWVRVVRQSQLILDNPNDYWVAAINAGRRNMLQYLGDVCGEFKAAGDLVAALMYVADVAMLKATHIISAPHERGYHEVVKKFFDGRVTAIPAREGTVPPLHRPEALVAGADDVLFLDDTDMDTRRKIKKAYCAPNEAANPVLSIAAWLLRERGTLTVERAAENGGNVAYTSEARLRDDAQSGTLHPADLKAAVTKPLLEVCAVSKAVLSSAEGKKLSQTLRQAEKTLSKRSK
The experiment in a line: Trypanosoma cruzi tyrosyl tRNA synthetase (TcYRS) _High Tyrosine SOP. Further: in the data most compounds retested in dose-response had high values. In kind it is functional. The following applies: 30 µM.

The target in test [10] is T4, Tyrosyl-tRNA synthetase, putative (Trypanosoma cruzi (strain CL Brener)). Briefly: Trypanosoma cruzi tyrosyl tRNA synthetase (TcYRS) SOP. In kind it is functional. The following applies: 30 µM.
Test [11] deals with Chromo domain-containing protein 1 (Saccharomyces cerevisiae (strain ATCC 204508 / S288c) (Baker's yeast)) (UniProt P32657). Briefly: ScCHD-1 Enzyme Inhibition Assay. Further: in the data most compounds retested in dose-response had high values. The following applies: 30 µM. In kind it is functional.
Sequence of Chromo domain-containing protein 1 (Saccharomyces cerevisiae (strain ATCC 204508 / S288c) (Baker's yeast)) (P32657 whole entry, the tested form may be a part): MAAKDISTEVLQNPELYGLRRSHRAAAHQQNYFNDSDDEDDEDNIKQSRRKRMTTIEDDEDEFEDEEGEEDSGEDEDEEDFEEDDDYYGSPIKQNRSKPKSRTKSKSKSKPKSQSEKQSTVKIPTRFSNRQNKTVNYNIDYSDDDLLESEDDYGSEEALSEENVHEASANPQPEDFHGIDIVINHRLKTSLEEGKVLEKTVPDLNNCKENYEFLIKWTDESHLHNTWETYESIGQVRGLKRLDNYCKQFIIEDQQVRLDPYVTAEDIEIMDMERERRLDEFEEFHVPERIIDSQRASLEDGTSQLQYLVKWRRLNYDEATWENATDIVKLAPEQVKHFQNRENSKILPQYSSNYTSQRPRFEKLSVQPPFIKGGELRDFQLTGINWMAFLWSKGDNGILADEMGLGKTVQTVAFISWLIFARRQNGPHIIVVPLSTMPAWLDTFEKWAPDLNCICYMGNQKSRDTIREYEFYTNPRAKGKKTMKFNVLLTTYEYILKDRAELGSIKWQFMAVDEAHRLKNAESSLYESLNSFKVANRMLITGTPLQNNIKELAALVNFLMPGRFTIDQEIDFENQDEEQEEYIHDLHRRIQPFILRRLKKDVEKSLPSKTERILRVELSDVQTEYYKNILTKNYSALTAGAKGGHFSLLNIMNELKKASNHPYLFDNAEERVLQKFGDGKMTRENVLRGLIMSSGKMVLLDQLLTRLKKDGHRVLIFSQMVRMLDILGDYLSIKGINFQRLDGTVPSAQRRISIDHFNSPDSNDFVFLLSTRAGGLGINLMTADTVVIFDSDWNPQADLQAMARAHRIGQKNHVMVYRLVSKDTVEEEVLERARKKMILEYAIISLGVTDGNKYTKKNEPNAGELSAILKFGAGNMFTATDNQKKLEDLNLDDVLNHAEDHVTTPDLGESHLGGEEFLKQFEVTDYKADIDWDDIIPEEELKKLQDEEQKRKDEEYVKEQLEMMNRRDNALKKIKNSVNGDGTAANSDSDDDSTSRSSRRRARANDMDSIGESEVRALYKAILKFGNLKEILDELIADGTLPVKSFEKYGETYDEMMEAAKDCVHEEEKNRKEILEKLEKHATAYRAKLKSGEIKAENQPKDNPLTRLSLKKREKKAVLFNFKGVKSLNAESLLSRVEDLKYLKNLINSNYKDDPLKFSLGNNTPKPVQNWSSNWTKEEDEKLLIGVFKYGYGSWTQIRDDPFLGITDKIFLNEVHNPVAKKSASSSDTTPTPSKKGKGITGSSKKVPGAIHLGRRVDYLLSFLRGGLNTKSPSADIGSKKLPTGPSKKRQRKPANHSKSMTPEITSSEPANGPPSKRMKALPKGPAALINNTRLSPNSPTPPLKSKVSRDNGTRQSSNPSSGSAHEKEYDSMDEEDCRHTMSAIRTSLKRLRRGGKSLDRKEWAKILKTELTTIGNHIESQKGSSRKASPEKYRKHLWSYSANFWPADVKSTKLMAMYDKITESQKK

Sequence of Protein translocase subunit SecA (Escherichia coli (strain K12)) (P10408 whole entry): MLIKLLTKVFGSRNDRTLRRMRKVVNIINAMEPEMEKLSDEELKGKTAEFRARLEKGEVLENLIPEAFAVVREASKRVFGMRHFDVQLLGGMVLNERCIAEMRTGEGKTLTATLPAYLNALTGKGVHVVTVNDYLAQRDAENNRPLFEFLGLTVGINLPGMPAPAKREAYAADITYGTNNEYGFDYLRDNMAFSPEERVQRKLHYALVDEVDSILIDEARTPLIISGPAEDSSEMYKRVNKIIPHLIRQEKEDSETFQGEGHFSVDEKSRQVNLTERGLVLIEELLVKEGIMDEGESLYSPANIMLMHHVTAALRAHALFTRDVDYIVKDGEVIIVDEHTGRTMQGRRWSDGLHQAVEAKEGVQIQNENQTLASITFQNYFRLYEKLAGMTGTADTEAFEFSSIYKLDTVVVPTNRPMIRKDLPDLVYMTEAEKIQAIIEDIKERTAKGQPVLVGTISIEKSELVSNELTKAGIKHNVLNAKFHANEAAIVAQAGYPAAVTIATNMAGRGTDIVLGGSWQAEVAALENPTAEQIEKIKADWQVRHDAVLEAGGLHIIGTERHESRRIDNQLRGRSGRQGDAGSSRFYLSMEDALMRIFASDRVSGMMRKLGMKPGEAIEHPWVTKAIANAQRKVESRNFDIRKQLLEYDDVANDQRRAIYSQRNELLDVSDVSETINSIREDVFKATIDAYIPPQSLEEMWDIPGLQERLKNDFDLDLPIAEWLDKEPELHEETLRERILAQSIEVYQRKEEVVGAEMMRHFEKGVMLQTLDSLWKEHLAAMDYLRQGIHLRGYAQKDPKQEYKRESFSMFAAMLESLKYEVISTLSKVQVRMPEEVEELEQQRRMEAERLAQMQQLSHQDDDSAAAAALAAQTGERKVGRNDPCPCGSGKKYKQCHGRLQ
Sequence of Sialic acid-binding Ig-like lectin 9 (Homo sapiens) (Q9Y336 whole entry): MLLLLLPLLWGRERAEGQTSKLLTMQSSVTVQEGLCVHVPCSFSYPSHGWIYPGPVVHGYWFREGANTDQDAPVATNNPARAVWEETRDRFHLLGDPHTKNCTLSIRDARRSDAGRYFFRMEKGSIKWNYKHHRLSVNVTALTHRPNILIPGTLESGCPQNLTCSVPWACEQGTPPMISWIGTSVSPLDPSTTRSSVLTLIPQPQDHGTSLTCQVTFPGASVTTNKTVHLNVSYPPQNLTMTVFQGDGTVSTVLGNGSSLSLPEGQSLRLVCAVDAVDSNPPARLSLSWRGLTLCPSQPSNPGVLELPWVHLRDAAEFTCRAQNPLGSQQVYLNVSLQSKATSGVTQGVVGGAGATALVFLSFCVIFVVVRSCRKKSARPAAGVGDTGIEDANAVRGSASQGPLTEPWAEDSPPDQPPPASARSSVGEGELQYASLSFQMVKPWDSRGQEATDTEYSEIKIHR

As to `CCN1C(=O)C2(CCOCC2)c2cc(NC(=O)c3ccco3)ccc21`, the Percent Effect in [1] was -4.08%; in test [2] it was 18.2%; in [3], -1.2%; in [4], 14.7%; in test [5], 3.64%; in [6], -11%. Also, the Percent Effect was found to be 9.98% in [7]; 14.7% in test [8]; 5.38% in [9]; 11.1% in test [10]; 3.7% in test [11].
Consider `CC(=O)NCC(=O)N1Cc2nccn2CC(CN2CCCC2)C1` (stereo unspecified), for which the Percent Effect in test [1] was -4.42%; in test [2], 5.41%; in test [3], 1.1%; in test [4], -2.08%; in test [5] it was -5.77%; in test [6] it was 0.955%. Further, the Percent Effect in [7] is 19.6%; in test [8] it was 5.21%; in [9], 6.49%; in [10] it was 10.3%; in test [11], -0.00691%.
As to `O=C(c1ccc2c(c1)CCC2)N1C[C@@H](CN2CCOCC2)[C@@H](CO)C1`, the Percent Effect in test [1] is -4.64%; in test [2] it was 2.67%; in [3], 1.02%; in test [4], 21.3%; in test [5], -6.52%; in [6], 0%. For the same compound, the Percent Effect is 1.22% in test [7]; 0.733% in test [8]; 3.83% in test [9]; 3.7% in test [10]; -3.15% in test [11].
For the compound `Cc1cccc2c1OCCC2NCc1c(C)nn(C)c1N(C)C` (stereo unspecified), the Percent Effect in test [1] is 1.41%; in test [2], 18.4%; in test [3], -5.71%; in test [4], 0.779%; in [5], -3.95%; in [6] it was 7.28%. Besides, the Percent Effect in test [7] was 16.9%; in [8] it was 24.8%; in [9] it was 1.47%; in test [10] it was 7.32%; in test [11] it was -18.2%.
Regarding `O=C([C@H]1C[C@H]2OCC[C@H]2N(C(=O)C2CCOCC2)C1)N1CCCCO1`, the Percent Effect in [1] was -5.69%; in [2] it was 13.3%; in test [3], -3.93%; in test [4], 1.16%; in test [5], 1.93%; in [6], -50.4%. Further, the Percent Effect was 2.73% in test [7]; -17.9% in test [8]; 9.38% in test [9]; 22.5% in [10]; -6.17% in test [11].
For the compound `CCn1cnnc1C1CCN(C(=O)c2cnc3ccccc3n2)CC1`, the Percent Effect in [1] was -1.53%; in test [2], 5.26%; in [3] it was 5.47%; in [4], 3.25%; in test [5] it was 5.75%; in test [6], -11.8%. In addition, the Percent Effect in test [7] is 13.7%; in [8] it was -15.4%; in test [9], 0%; in test [10] it was 2.6%; in [11] it was 1.06%.
For `O=C(CCc1cc2n(n1)CCCN(C(=O)c1cccnc1)C2)NC1CC1`, the Percent Effect in test [1] was -2.13%; in test [2], 4.17%; in [3], -1.68%; in [4], -4.93%; in test [5], -3.21%; in test [6] it was -2.21%. Also, the Percent Effect in [7] is 10.7%; in test [8] it was 4.24%; in test [9], 0%; in test [10] it was 7.69%; in test [11], -2.05%.
Regarding `O=C1N(CCCc2ccccc2)CCCC1(O)CNCc1ccccc1` (stereo unspecified), the Percent Effect in test [1] was -3.24%; in [2], 2.7%; in test [3], -10.2%; in test [4] it was 31.6%; in test [5], 4.4%; in test [6], -0.248%. The Percent Effect in test [7] is 8.5%; in [8] it was -7.46%; in test [9], 8.6%; in [10], 18.5%; in test [11], -3.9%.
Turning to `CS(=O)(=O)N1C[C@@H]2CC[C@H](C1)N(Cc1cscn1)C2=O`, the Percent Effect in [1] is -4.04%; in test [2] it was 11%; in [3], -5.85%; in test [4], 7.01%; in [5] it was 6.35%; in test [6], -4.39%. Further, the Percent Effect is 9.85% in test [7]; 3.89% in test [8]; 6.25% in test [9]; 18.5% in test [10]; -6.64% in test [11].
Take `O=C(CC1CCCC1)NCCn1ccc(-c2ccncc2)n1`: the Percent Effect in [1] was -3.35%; in test [2] it was 0%; in [3] it was 5.83%; in test [4] it was 6.39%; in [5], -3.65%; in [6] it was 3.23%. Further, the Percent Effect in [7] was 1.92%; in test [8] it was 13.7%; in [9], -5.29%; in test [10] it was 3.85%; in test [11] it was 1.38%.
As for `CN(C)C(=O)COC[C@]12COC[C@H]1CN(CC1CCC1)C2`, the Percent Effect is 1.38% in test [1]; 2.7% in test [2]; -10.5% in test [3]; 19.2% in test [4]; 4.79% in test [5]; 6.7% in [6]. Also, the Percent Effect in test [7] was 7.12%; in test [8], 8.3%; in test [9], 2.15%; in [10] it was 3.7%; in test [11], -9.34%.
